According to PubChem BioAssay (NCATS):
Records with an inconclusive call do not appear. A call without a number means that no potency is given here. Active and inactive are the calls of the source. Calls come from the whole dose curve; as a rule, active = well fitted curve in the direction sought with a large enough effect; inconclusive = small, poorly fitted or top-dose-only effect, or another doubt; inactive = no such curve, though single readings can be large; an effect the other way counts as inactive or inconclusive.

Columns and labels:
[1] = target: Voltage-gated inwardly rectifying potassium channel KCNH2 (Homo sapiens) (UniProt Q12809); experiment: qHTS Assay for Small Molecule Inhibitors of the Human hERG Channel Activity (AID 588834); conditions: U2OS BacMam hERG, FluxOR thallium flux fluorescence; series mostly up to 46.1 µM;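 note: top concentration of the series differs between compounds; lower thallium flux fluorescence means stronger hERG block; nearly all actives have a fitted effect of over 50% in size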
Voltage-gated inwardly rectifying potassium channel KCNH2 (Homo sapiens), sequence (Q12809 whole entry, looked up): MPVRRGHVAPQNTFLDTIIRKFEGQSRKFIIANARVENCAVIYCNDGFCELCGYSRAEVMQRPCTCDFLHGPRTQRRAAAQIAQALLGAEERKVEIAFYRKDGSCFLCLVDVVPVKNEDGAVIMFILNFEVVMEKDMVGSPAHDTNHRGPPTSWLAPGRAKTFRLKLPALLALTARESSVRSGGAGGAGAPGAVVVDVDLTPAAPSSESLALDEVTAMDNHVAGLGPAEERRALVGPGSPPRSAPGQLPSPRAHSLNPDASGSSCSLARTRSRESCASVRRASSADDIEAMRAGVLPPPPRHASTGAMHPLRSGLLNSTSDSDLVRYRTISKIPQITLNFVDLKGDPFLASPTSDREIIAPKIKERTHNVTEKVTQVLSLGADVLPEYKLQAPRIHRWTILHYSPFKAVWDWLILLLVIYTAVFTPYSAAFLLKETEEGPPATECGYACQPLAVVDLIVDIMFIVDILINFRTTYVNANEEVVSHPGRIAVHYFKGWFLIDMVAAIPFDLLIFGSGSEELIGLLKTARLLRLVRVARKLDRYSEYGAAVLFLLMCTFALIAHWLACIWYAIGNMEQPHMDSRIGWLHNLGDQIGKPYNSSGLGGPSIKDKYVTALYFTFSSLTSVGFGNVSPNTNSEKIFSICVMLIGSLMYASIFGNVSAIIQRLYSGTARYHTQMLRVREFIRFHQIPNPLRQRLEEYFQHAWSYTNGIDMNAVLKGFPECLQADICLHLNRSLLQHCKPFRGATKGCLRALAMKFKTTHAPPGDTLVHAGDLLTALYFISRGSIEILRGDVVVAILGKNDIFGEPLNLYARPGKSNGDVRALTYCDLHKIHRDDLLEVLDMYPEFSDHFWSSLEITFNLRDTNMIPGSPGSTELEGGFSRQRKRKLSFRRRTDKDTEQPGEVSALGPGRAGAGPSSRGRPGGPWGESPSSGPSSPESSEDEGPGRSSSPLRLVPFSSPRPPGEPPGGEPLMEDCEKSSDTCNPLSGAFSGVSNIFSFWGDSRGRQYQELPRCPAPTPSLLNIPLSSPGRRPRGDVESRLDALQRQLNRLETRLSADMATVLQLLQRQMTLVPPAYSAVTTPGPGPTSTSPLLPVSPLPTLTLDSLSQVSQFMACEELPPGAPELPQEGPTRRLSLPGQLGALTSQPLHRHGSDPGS
Outline: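 hERG block measured as reduced thallium-dye (FluxOR) fluorescence after stimulation buffer addition, read over 2 min. Cells were hERG-BacMam-transduced U2OS exposed to compound ~10 min […]; concentration-response fitted with Hill equation for AC50.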

[2] = target: Luciferin 4-monooxygenase (Photinus pyralis) (UniProt P08659); experiment: Biochemical firefly luciferase enzyme assay for NPC (AID 624030); note: nearly all actives have a fitted effect of over 70% in size; note: potency is the fitted concentration of half-maximal effect; conditions: purified P. pyralis luciferase, luminescence, 5 min; series mostly up to 58.6 µM
Luciferin 4-monooxygenase (Photinus pyralis), sequence (P08659 whole entry, looked up): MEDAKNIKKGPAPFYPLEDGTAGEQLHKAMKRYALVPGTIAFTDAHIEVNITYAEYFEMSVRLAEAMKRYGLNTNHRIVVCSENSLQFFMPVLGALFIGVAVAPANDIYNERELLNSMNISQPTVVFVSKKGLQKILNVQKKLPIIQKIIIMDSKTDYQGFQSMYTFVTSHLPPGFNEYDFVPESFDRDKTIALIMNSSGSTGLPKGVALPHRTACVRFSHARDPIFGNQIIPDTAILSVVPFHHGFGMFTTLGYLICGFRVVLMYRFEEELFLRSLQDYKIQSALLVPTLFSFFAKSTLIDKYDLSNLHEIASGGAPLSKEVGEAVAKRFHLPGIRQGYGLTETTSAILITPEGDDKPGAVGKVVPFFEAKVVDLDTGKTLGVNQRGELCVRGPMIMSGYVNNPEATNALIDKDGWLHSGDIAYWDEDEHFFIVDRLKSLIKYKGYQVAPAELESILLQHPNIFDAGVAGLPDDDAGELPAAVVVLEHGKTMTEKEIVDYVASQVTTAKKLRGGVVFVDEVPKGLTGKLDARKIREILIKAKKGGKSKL
Outline: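 Direct inhibition of firefly luciferase enzyme (10 nM final, 50 mM Tris Acetate) assessed by luminescence within 5 minutes. Percent activity scaled between DMSO and PTC124 positive control, with concentration-effect curves classified by fit quality and response.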

[3] = S16 Schwann cell viability assay (CellTiter-Glo assay) (AID 624031); conditions: S16 rat Schwann cells viability, 24 h; series mostly up to 57.5 µM; note: nearly all actives have a fitted effect of over 70% in size; note: potency is the fitted concentration of half-maximal effect
Outline: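 This viability control uses native rat S16 Schwann cells grown in DMEM plus 10% FBS. After a 24 h compound treatment at 37 °C, CellTiter-Glo luminescence reports ATP content, scaled against DMSO-treated and cell-free wells.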

Compound	Potency [1]	Potency [2]	Potency [3]
CN(C)C(=O)COC(=O)Cc1ccc(OC(=O)c2ccc(N=C(N)N)cc2)cc1	inactive	inactive	inactive
Cc1cc2c(s1)Nc1ccccc1N=C2N1CCN(C)CC1	inactive	inactive	
O=C(OC1C[C@H]2CC[C@@H](C1)[N+]21CCCC1)C(O)(c1ccccc1)c1ccccc1 (stereo not given in full)	inactive	inactive	
CC(=O)Nc1ccc(O)cc1	inactive	inactive	inactive
Cc1cc(C2CCCCC2)n(O)c(=O)c1	inactive	inactive	inactive
CCOc1cc(CC(=O)N[C@@H](CC(C)C)c2ccccc2N2CCCCC2)ccc1C(=O)O	inactive	inactive	inactive
Nc1cc(C(Cl)=C(Cl)Cl)c(S(N)(=O)=O)cc1S(N)(=O)=O	inactive	inactive	inactive
COCCCOc1ccnc(CS(=O)c2nc3ccccc3[nH]2)c1C (stereo not given)	inactive		inactive
CC(C)[N+]1(C)[C@@H]2CC[C@H]1CC(OC(=O)C(CO)c1ccccc1)C2 (stereo not given in full)		inactive	
O=C1CCc2ccc(OCCCCN3CCN(c4cccc(Cl)c4Cl)CC3)cc2N1		inactive	32.2 µM (active)
Cc1ccc(Nc2nccc(N(C)c3ccc4c(C)n(C)nc4c3)n2)cc1S(N)(=O)=O		inactive	
COC(=O)N[C@H](C(=O)N[C@@H](Cc1ccccc1)[C@@H](O)CN(Cc1ccc(-c2ccccn2)cc1)NC(=O)[C@@H](NC(=O)OC)C(C)(C)C)C(C)(C)C		inactive	
COc1cc(Nc2c(C#N)cnc3cc(OCCCN4CCN(C)CC4)c(OC)cc23)c(Cl)cc1Cl		inactive	
CC(S)C(=O)NCC(=O)O (stereo not given)	inactive	inactive	inactive
Cn1c(NCCN(CCO)CCCc2ccc([N+](=O)[O-])cc2)cc(=O)n(C)c1=O		inactive	
CCC(C)(Oc1ccc(C2(c3ccc(OC(C)(CC)C(=O)O)cc3)CCCCC2)cc1)C(=O)O (stereo not given)	inactive		inactive
COc1cc2c(N3CCN(C(=O)Nc4ccc(OC(C)C)cc4)CC3)ncnc2cc1OCCCN1CCCCC1		inactive	
c1cnc2cc3c(cc2n1)C1CNCC3C1		inactive	
NC(=O)Cc1cccc(C(=O)c2ccccc2)c1N		inactive	
Cc1nccn1CC1CCc2c(c3ccccc3n2C)C1=O (stereo not given)		inactive	
Cc1ccc(NC(=O)c2ccc(CN3CCN(C)CC3)cc2)cc1Nc1nccc(-c2cccnc2)n1		12.8 µM (active)	
Cc1cc(=O)oc2cc(O)ccc12	inactive	inactive	inactive
Cc1nc(-c2ccc(OCC(C)C)c(C#N)c2)sc1C(=O)O		0.0361 µM (active)	
CC(C)Oc1ccc2c(=O)c(-c3ccccc3)coc2c1		2.03 µM (active)	
CCC1=C(C)CN(C(=O)NCCc2ccc(S(=O)(=O)NC(=O)NC3CCC(C)CC3)cc2)C1=O (stereo not given)		inactive	
C[C@]12CCC(=O)C=C1CC[C@@H]1[C@H]2[C@@H](O)C[C@@]2(C)[C@H]1CC[C@]2(O)C(=O)CO	inactive	inactive	inactive
O=C(O)CCNC(=O)c1ccc(N=Nc2ccc(O)c(C(=O)O)c2)cc1	inactive		inactive
CC1=C(C(=O)O)N2C(=O)[C@@H](NC(=O)[C@H](N)C3=CCC=CC3)[C@H]2SC1		inactive	
